The list is not random: actives were taken first. Their share in the collection is about 19%.
RORg inh: ROR gamma (mouse) transcription inhibition; 310,000 tested, 5.4% active; P51450; Drosophila S2 Gal4-RORgamma UAS-luciferase reporter, 20 h; Potency, µM (series often up to 53.6 µM), for the others: at the highest dose activity change, negative = inhibition, actives largely listed as inhibitors; note: nearly all actives have a fitted effect of over 60% in size
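Drosophila Schneider cells stably carrying a metallothionein-driven Gal4 DBD–ROR gamma fusion and a UAS-Photinus luciferase reporter were exposed to compound for 1 hr, then induced with copper sulfate (700 uM final) for 20 hr at ambient temperature before luminescence reading.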
TDP1 block: blocks human tyrosyl-DNA phosphodiesterase 1; Q9NUW8; recombinant TDP1, AlphaScreen DNA substrate cleavage; Potency, µM (top dose mostly 130 µM), inactives show at the top dose activity change, negative = inhibition, hits mostly inhibitors; 350,000 tested, 0.28% active; note: nearly all actives have a fitted effect of over 40% in size
Target sequence (Q9NUW8 whole entry, looked up): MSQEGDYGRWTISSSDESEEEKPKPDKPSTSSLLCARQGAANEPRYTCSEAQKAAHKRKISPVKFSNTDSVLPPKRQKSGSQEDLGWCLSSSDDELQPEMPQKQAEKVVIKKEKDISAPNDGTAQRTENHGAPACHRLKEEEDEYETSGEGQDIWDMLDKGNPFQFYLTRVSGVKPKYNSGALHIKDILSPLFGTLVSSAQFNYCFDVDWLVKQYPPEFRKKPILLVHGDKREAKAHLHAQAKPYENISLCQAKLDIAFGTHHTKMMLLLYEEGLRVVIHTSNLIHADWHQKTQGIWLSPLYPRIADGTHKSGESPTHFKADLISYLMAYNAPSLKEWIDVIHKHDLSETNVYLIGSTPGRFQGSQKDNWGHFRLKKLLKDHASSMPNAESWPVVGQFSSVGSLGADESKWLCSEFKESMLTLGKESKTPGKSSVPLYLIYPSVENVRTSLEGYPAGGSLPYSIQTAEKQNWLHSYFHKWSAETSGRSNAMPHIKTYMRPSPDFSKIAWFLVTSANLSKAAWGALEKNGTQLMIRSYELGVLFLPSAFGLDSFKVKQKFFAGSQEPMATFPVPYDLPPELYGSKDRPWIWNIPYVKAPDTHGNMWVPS
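Signal: AlphaScreen proximity between streptavidin donor and anti-FITC acceptor beads on intact substrate. Reaction: Tdp1 1 nM, substrate 15 nM final, 5 min RT after 15 min compound preincubation.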
TDP1 cell noCPT: qHTS for Inhibitors of human tyrosyl-DNA phosphodiesterase 1 (TDP1): qHTS in cells in absence of CPT. Potency, µM (highest dose often 46.2 µM), inactives show at the highest dose activity change, negative = growth inhibition, actives largely listed as inhibitors. AID 686978, 2013. 420,000 tested, 15% active. DT40 Tdp1-/- hTDP1 cells, no CPT, ATP luminescence, 48 h; note: nearly all actives have a fitted effect of over 55% in size
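Cells were dispensed at 400 per well, compounds added by pin tool, plates incubated ≥48 hr at 37 °C, then CellTiter-Glo added for 30 min at room temperature before luminescence reading. Line: DT40 Tdp1-/- complemented with hTDP1; camptothecin omitted.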
DT40 TDP1 CPT: growth inhibition of DT40 Tdp1-/-;hTDP1 cells with camptothecin (screen for TDP1 inhibitors) | Potency, µM (top dose mostly 46.2 µM), inactives show at the top dose activity change, negative = growth inhibition, usual class: inhibitors | 420,000 tested, 12% active | chicken DT40 Tdp1-/-;hTDP1 cells + 20 nM CPT, ATP luminescence, 48 h | AID 686979; note: nearly all actives have a fitted effect of over 55% in size
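Cell growth measured by CellTiter-Glo luminescence after a minimum 48 h, 37 C compound exposure with 20 nM CPT in Tdp1-knockout DT40 cells stably expressing hTDP1, seeded 400/well; qHTS titration format.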
VP16 counter: inhibits Gal4-VP16 luciferase reporter, ROR gamma counter-screen. Drosophila S2 Gal4-VP16 UAS-luciferase, luminescence, 20 h. Potency, µM (titrated, usually from 53.6 µM), for inactives: at the top dose activity, negative = inhibition, actives largely listed as inhibitors. 310,000 tested, 3.5% active;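 note: Gal4-VP16 expression switched on by copper sulfate through the metallothionein promoter; nearly all actives have a fitted effect of over 50% in size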
Numbers without * were called inactive; ? = inconclusive; · = no result shown; [ ] = another dose, or the depositor's remark. Calls come from the whole dose curve; as a rule, active = well fitted curve in the direction sought with a large enough effect; inconclusive = small, poorly fitted or top-dose-only effect, or another doubt; inactive = no such curve, though single readings can be large; an effect the other way counts as inactive or inconclusive. % is set by controls: 0 for no effect and ±100 for the full control effect; potency is the fitted concentration of half-maximal effect.

SMILES	RORg inh	TDP1 block	TDP1 cell noCPT	DT40 TDP1 CPT	VP16 counter
COc1ccc(S(=O)(=O)Nc2ccc3c(c2)N(C(C)=O)CCC3)cc1	·	-7.9%	16.4µM*	18.4µM*	·
CC(=O)c1cccc(NC(=O)c2cccc3c(-c4cnn(C)c4)coc23)c1	·	·	20.6µM*	13µM*	·
COc1ccc2c(c1)C(=O)C(=O)N2CCS(=O)(=O)c1ccccc1	4.1%	4.3%	2.31µM*	7.31µM*	-2.5%
CN(C)S(=O)(=O)c1cccc(NC(=O)c2cc(-c3cccs3)nc3ccccc23)c1	26.4%	2.8%	10.3µM*	?	-5.1%
Cc1cc(C)nc(SCc2nnc(SCC(=O)N3CCCc4ccccc43)n2C)n1	-17.2%	-2.0%	-6.6%	22.3%	-14.3%
NNC(=O)Cn1c(-c2nonc2N)nc2ccccc21	-23.8%	3.0%	2.3%	-26.1%	-6.5%
CC(C)C(c1nnnn1Cc1ccc2c(c1)OCO2)N1CCN(c2ccccc2)CC1 (centres undefined)	1.2%	-2.1%	20.6µM*	-14.6%	-4.1%
CCOc1ccccc1N(CC(=O)NCC1CCCO1)C(=O)CNS(=O)(=O)c1ccccc1 (centres undefined)	-13.5%	-3.0%	-0.5%	21.9%	4.6%
COC(=O)[C@H](Cc1ccccc1)NC(=O)c1ccc2ccccc2n1	-1.1%	5.3%[0.0935 µM]	-15.4%	9.5%	-3.2%
O[C@@H]1C[C@H](c2ccc(Cl)cc2)N(Cc2cccs2)C[C@H]1n1cc(-c2ccc(F)cc2)nn1	·	·	?	-21.3%	·
COc1ccc(-c2c(-c3ccsc3)oc(=O)c3cc(OC)c(OC)cc23)cc1	·	0.1%	?	?	·
COCc1ccc(-c2c(-c3ccc(OC)cc3)oc(=O)c3cc(OC)c(OC)cc23)cc1	·	-9.1%	23.1µM*	?	·
COc1ccc(C2C=C(c3ccccc3)Nc3ncnn32)cc1 (centres undefined)	-39.4%	9.1%	?	18.4µM*	3.9%
COCOc1cccc(CN2CCC2(C)C(=O)Nc2ccc(OC)c(OC)c2)c1 (centres undefined)	·	·	23.1µM*	16.4µM*	·
Cc1ccc(CN2CC(C(=O)N3CCN(S(=O)(=O)c4c(F)cccc4F)CC3)CC2=O)cc1 (centres undefined)	·	-9.3%	-11.1%	-4.7%	·
CCn1nc(C)cc1C(=O)N1CCCC(C(=O)c2ccc(Oc3ccccc3)cc2)C1 (centres undefined)	17.8%	5.1%	?	?	0.0%
CNc1cccc2c1C(=O)c1ccccc1C2=O	-22.5%	6.9%	?	-22.9%	-4.4%
COC(=O)c1ccccc1COc1cccn2c(N(C)CC3CC3)c(C)nc12	·	·	18.4µM*	?	·
CCNC(=S)N/N=C/c1ccc(OCCOc2ccccc2C)cc1	4.47µM*	-1.0%	-21.5%	?	10µM*
CC(C)C(=O)Nc1cccc(COc2ccc(CN(Cc3ccccc3)C(=O)OC(C)(C)C)cc2)c1	·	·	16.4µM*	?	·
COc1cccc(C2C(C(=O)Nc3ccccc3OC)=C(C)Nc3nc4ccccc4n32)c1 (centres undefined)	·	10.9%	14.6µM*	?	·
Cc1cc(C)c(OCC(=O)Nc2ccc(NC(=O)c3ccco3)cc2)c([N+](=O)[O-])c1	1.9%	2.5%	0.1%	-5.7%	-2.7%
COCc1nnc(NC(=O)CCSc2ccccc2)s1	27.6%	2.6%	-10.8%	-0.8%	-2.1%
COCCN(CCOC)c1nc(-c2ccccc2)nc2ccccc12	?	·	?	?	-10.6%
CC(C)(C)c1cc(=O)[nH]c(SCc2ccccc2)n1	-22.5%	0.0%	?	-22.0%	-6.9%
SMILES	RORg inh	TDP1 block	TDP1 cell noCPT	DT40 TDP1 CPT	VP16 counter
Oc1ccc(/C=N\Nc2nncc(-c3ccccc3)n2)cc1	-26.9%	3.1%	?	?	?
Cc1ccc(Cl)cc1NC(=O)C1CCN(c2nc3ccccc3n3cccc23)CC1	·	1.3%	16.4µM*	?	·
CC(=O)NCCNc1ncnc2ccc(-c3c(C)noc3C)cc12	11.2µM*	·	-29.5%	?	?
CN1CCN(c2ccc(NC(=S)NC(=O)c3cccc4c(Br)cccc34)cc2)CC1	?	4.4%	18.4µM*	20.6µM*	-13.4%
c1cc2c(cnc3cscc32)s1	8.9%	?	-23.7%	-6.7%	5.8%
C=CCN1C(c2ccc(Br)cc2)=CS/C1=C(\C#N)c1nnc(N2CCOCC2)n1-c1ccccc1	·	·	-94.1%	?	·
O=C(NCc1nc2ccccc2[nH]1)C1=C[C@H](c2coc3ccccc3c2=O)C[C@H](OCCCCO)O1	·	·	?	20.6µM*	·
Cc1ccc(NC(=O)c2nc[nH]c2C(=O)N[C@H](C)c2ccccc2)cc1	·	1.9%	?	23.1µM*	·
Cc1ccc(Nc2cccc(C(F)(F)F)c2)nn1	·	·	?	-18.2%	·
Cc1ccc(NC(=O)c2oc3ccccc3c2NC(=O)C2CCCO2)cc1C (centres undefined)	16.6%	3.6%	8.2µM*	10.3µM*	1.8%
Cn1ccc2c(N3CCC3)cc3c(c21)C1CCC3O1 (centres undefined)	·	·	?	-11.5%	·
Clc1ccc(/C=C/c2nc3ccccc3[nH]2)cc1	4.47µM*	6.7%	?	?	7.08µM*
COc1ccc(CNC(=O)c2cccc(NC3=NC4CS(=O)(=O)CC4S3)c2)cc1 (centres undefined)	-17.6%	·	7.3%	7.2%	1.2%
CC(=O)Nc1ccc2nc(-c3ccncc3)[nH]c2c1	-19.4%	7.0%	-2.9%	-1.5%	-5.6%
Nc1ccc(C(=O)O)c(O)c1 (tested in a mixture with another compound)	?	20.3%[56.1 µM]	-0.9%	1.9%	?
COc1cccc(C2CC(c3cccs3)=NN2C(=O)CSc2nc3ccccc3o2)c1OC (centres undefined)	0.6%	0.0%	23.1µM*	25.9µM*	2.6%
CCOc1ccc(-c2nnc(NC(=O)C3CCCC3)o2)cc1	8.91µM*	3.0%	?	?	?
O=C(Nc1ccccn1)c1ccc(NC(=O)c2ccco2)cc1	13.8%	9.6%	?	-25.4%	-9.2%
CCCn1c(N)c(C(=O)COc2ccc(Br)cc2F)c(=O)n(C)c1=O	?	3.5%	?	14.6µM*	-6.5%
CC(C)C[C@@H]1NC(=O)[C@H](Cc2ccc(O)cc2)NC(=O)c2cc([N+](=O)[O-])cc(I)c2NCCC[C@@H](C(N)=O)NC1=O	-1.9%	0.0%	9.2%	-1.0%	-0.1%
